“And” between values parts separate entries of the source, which are not always exact repeats. Equal values may be shown once. Records with an inconclusive call do not appear. Some structures have more than one record in an assay (separate samples or runs), and their calls can disagree. The source made the active and inactive calls. How the source made its calls, unless noted: active means hit-call score of the fitted dose curve at least 0.9, where 1 is the maximum; inactive means score below 0.9.
Tests used:
[1] = CCTE_Shafer_MEA_dev_firing_rate_mean: CCTE's Neural Network Formation Assay for Mean Firing Rate, Shafer Lab (AID 2284031);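 on AC50: curve fitted for loss of firing so AC50 reflects decreased mean firing rate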
How it was run: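 Primary rat cortical neurons on 48-well, 16-electrode MEAs (PEI-coated, laminin at plating), exposed from day 0 with compound renewed at DIV 5 and 9. Spikes recorded DIV 5, 7, 9, 12; well-mean firing rate collapsed to trapezoidal AUC, loss-of-signal vs DMSO.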

[2] = CCTE_Shafer_MEA_dev_per_burst_spike_percent: CCTE's Neural Network Formation Assay for Percent of Spikes in a Burst, Shafer Lab (AID 2284032);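 on AC50: fitted as a decrease in burst spike percentage below DMSO baseline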
How it was run: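 Rat primary cortical neurons on 16-electrode MEA wells, dosed from plating day 0 for 12 days with renewal on DIV 5 and 9; spikes-in-bursts percentage averaged over bursting electrodes, collapsed as AUC across days 5, 7, 9, 12; loss direction versus DMSO.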

[3] = CCTE_Shafer_MEA_dev_burst_rate: CCTE's Neural Network Formation Assay for Burst Rate, Shafer Lab (AID 2284042);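 on AC50: potency for loss of burst rate below DMSO control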
How it was run: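 Rat primary cortical cultures on PEI/laminin MEA; compound from plating, re-dosed at DIV 5, 9 media change. Single-electrode bursts/recording length, well mean of active electrodes; AUC over DIV 5–12 recordings; loss-of-signal vs DMSO.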

[4] = target: Estrogen receptor (Homo sapiens) (UniProt P03372); assay: CCTE_Deisenroth_AIME_384WELL_LUC_Active: CCTE's 384-well Estrogen Receptor Transactivation Assay with AIME metabolic competence (ERTA luciferase; metabolism positive), Deisenroth Lab (AID 2284030; active means hit-call score of the fitted dose curve at least 0.9, where 1 is the maximum)
Estrogen receptor (Homo sapiens), sequence (P03372 whole entry, looked up): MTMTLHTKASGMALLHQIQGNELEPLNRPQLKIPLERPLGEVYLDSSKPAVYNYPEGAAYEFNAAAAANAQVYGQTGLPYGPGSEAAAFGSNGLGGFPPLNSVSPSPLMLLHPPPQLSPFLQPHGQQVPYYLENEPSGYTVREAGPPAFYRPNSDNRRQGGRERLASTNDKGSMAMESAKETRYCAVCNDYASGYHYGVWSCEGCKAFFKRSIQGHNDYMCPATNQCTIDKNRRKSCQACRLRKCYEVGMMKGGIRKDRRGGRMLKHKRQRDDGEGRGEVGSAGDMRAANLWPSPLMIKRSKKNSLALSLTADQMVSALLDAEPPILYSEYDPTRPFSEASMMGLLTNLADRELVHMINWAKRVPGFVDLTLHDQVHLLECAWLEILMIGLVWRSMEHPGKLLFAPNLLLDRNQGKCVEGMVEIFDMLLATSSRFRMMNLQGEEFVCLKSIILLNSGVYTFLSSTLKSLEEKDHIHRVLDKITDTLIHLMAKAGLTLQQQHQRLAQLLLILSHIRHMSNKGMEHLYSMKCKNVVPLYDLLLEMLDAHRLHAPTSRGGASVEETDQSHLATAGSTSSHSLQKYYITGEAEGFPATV
How it was run: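 Readout: bioluminescent luciferase induction in VM7Luc4E2 cells 24 hour after receiving medium from a 2 h rat hepatic S9 (induced, alginate microsphere) metabolism step. Concentrations 0.002 - 200 uM; activity scaled to 17beta-estradiol positive control.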

[5] = target: Estrogen receptor (Homo sapiens) (UniProt P03372); assay: CCTE_Deisenroth_AIME_384WELL_LUC_Inactive: CCTE's 384-well Estrogen Receptor Transactivation Assay without AIME metabolic competence (ERTA luciferase; metabolism negative), Deisenroth Lab (AID 2284038; active means hit-call score of the fitted dose curve at least 0.9, where 1 is the maximum;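 further: hits raise estrogen receptor luciferase signal so potencies reflect agonists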)
How it was run: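 Chemicals (10-point series, 0.002 - 200 uM) were incubated 2 hours with alginate-water microsphere lids lacking S9, then the conditioned medium was transferred to VM7Luc4E2 breast cells for 24 hour. Luciferase induction was read by bioluminescence, fitted upward relative to 17beta-estradiol.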

[6] = target: Estrogen receptor (Homo sapiens) (UniProt P03372); assay: CCTE_Deisenroth_AIME_384WELL_LUC_Shift: CCTE's 384-well Estrogen Receptor Transactivation Assay with AIME metabolic competence data shift (ERTA luciferase; difference in metabolism positive and negative), Deisenroth Lab (AID 2284041);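 further: shift is response with S9 minus without S9 so positive means metabolism raised ER signal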
How it was run: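 Here, parent compounds undergo 2 h phase I metabolism by PB/BNF-induced rat S9 before 24 h transactivation in VM7Luc4E2 cells; the curve models S9-positive minus S9-negative response over a 10-point series.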

[7] = CCTE_Deisenroth_AIME_96WELL_CTox_Active: Cytotoxicity Assessment (CTOX) in CCTE's 96-well Estrogen Receptor Transactivation Assay with AIME metabolic competence (metabolism positive), Deisenroth Lab (AID 2284028; active means hit-call score of the fitted dose curve at least 0.9, where 1 is the maximum)
How it was run: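 Chemicals (0.002–200 uM) were first incubated 2 h with alginate-immobilized phenobarbital/beta-naphthoflavone-induced male rat liver S9; conditioned medium then went onto VM7Luc4E2 cells for 24 h, with viability read by protease-substrate fluorescence, fitted bidirectionally.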

[8] = CCTE_Deisenroth_AIME_96WELL_CTox_Inactive: Cytotoxicity Assessment (CTOX) in CCTE's 96-well Estrogen Receptor Transactivation Assay without AIME metabolic competence (metabolism negative), Deisenroth Lab (AID 2284029; active means hit-call score of the fitted dose curve at least 0.9, where 1 is the maximum)
How it was run: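 Chemicals (10-point series, 0.002-200 uM) were incubated 2 h with alginate-water microspheres lacking S9. The conditioned medium was then transferred onto VM7Luc4E2 cells for 24 h. Viability was measured by protease-substrate cleavage to a fluorescent probe, with loss of signal fitted bidirectionally; n≥4 experimental replicates.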

[9] = CCTE_Deisenroth_AIME_384WELL_CTox_Inactive: Cytotoxicity Assessment (CTOX) in CCTE's 384-well Estrogen Receptor Transactivation Assay without AIME metabolic competence (metabolism negative), Deisenroth Lab (AID 2284039; active means hit-call score of the fitted dose curve at least 0.9, where 1 is the maximum;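 further: cell viability via live-cell protease substrate cleaved to fluorescent probe; cells exposed 24 h to medium preincubated 2 h with alginate-water beads without S9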)
How it was run: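 VM7Luc4E2 human breast cells received conditioned medium from a 2 h incubation of chemical with alginate-water microspheres (no S9), then were exposed 24 h. Viability was read as protease-substrate cleavage to a fluorescent probe; loss of signal was fitted bidirectionally over 0.002–200 uM.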

[10] = CCTE_Deisenroth_AIME_384WELL_CTox_Active: Cytotoxicity Assessment (CTOX) in CCTE's 384-well Estrogen Receptor Transactivation Assay with AIME metabolic competence (metabolism positive), Deisenroth Lab (AID 2284037; active means hit-call score of the fitted dose curve at least 0.9, where 1 is the maximum;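 further: activity means signal loss indicating cell death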)
How it was run: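 VM7Luc4E2 breast cells received medium pre-incubated 2 h with chemical over alginate microspheres holding induced male Sprague Dawley rat liver S9; viability read 24 h later by protease-substrate fluorescence. Loss of signal, bidirectional fit, 0.002–200 uM.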

Measured: AC50

c1ccc2c(c1)Cc1ccccc1-2
inactive: [1] | [2] | [3]

COC(=O)CCCCC(=O)OC
inactive: [4] | [5] | [6]

c1ccc2cc3c(ccc4ccccc43)cc2c1
active: [4] 53.8 µM | [6] 64.2 µM
not listed: [5] | [10]
inactive: all other assays above

OC1CCCCC1
inactive: [4] | [10] | [5] | [9] | [6]

COc1ccc([N+](=O)[O-])cc1N
inactive: [5] | [6]
active: [10] 100 µM | [9] 100 µM

CCCCCCCC(=O)O
active: [6] 42.1 µM
inactive: [10] | [5] | [9]

CCCCCCCCC(=O)O
inactive: [4] | [10] | [5] | [9] | [6]

COc1cc(CCC(=O)CC(=O)CCc2ccc(O)c(OC)c2)ccc1O
active: [7] 150 µM | [8] 164 µM

CC#C[C@]1(O)CC[C@H]2[C@@H]3CCC4=CC(=O)CCC4=C3[C@@H](c3ccc(N(C)C)cc3)C[C@@]21C
inactive: [4] | [1] | [10] | [5] | [9] | [6] | [3]
active: [1] 8.04 µM | [2] 6.81 µM and 22.9 µM | [3] 5.1 µM

CC1=C(/C=C/C(C)=C/C=C/C(C)=C/C(=O)O)C(C)(C)CCC1
active: [1] 2.98 µM | [2] 19.6 µM | [3] 4.01 µM

c1ccc2c(c1)ccc1ccccc12
inactive: [8] | [1] | [2] | [3]

C[C@@H]1C[C@H]2[C@@H]3CCC4=CC(=O)C=C[C@]4(C)[C@@]3(F)[C@@H](O)C[C@]2(C)[C@@]1(O)C(=O)COP(=O)(O)O
inactive: [10] | [6]

Reference: PubChem BioAssay (EPA / NIEHS)
